Measurements published in PubChem BioAssay (NCATS).
For some of these results: Entries with a potency or affinity are not part of this list. More than one record can exist for a structure, and the calls need not agree. Active and inactive are the calls of the source.

Legend:
[1] = Ebola virus entry assay, green fluorescence channel
[2] = Ebola virus entry assay, blue channel fluorescence
[3] = Ebola virus entry assay, green fluorescence channel; remark: listed apart in the source
[4] = Ebola virus entry assay, ratio channel readout
[5] = Ebola virus entry assay, blue channel fluorescence; remark: listed apart in the source
[6] = Ebola virus entry assay, ratio channel
[7] = Ebola virus entry assay, reporter ratio channel; AC50: Channel type: primary unless noted; outcome: Channel type: primary unless noted
[8] = Ebola virus entry assay, blue channel (ratio component)
[9] = Ebola virus entry reporter assay, green channel fluorescence
Throughout, for efficacy: 0% is about no effect.

NC(=O)C(c1ccccc1)(c1ccccc1)[C@@H]1CCN(CCc2ccc3c(c2)CCO3)C1
inactive: efficacy [1] 91.3% | outcome [2] | outcome [3] | outcome [4]
active: AC50 [5] 39.8 µM | AC50 [6] 31.6 µM | AC50 [7] 31.6 µM

CCc1nn(CCCN2CCN(c3cccc(Cl)c3)CC2)c(=O)n1CCOc1ccccc1
inactive: efficacy [1] 111% | outcome [2] | outcome [3] | outcome [4]
active: AC50 [5] 39.8 µM | AC50 [6] 31.6 µM | AC50 [7] 31.6 µM

CSc1ccc2c(c1)N(CCC1CCCCN1C)c1ccccc1S2 (stereo unspecified)
inactive: efficacy [1] -213% | outcome [3] | outcome [4]
active: AC50 [2] 10 µM | AC50 [5] 3.55 µM | AC50 [6] 3.16 µM | AC50 [7] 3.16 µM

Fc1ccc([C@@H]2CCNC[C@H]2COc2ccc3c(c2)OCO3)cc1
active: AC50 [2] 5.62 µM | AC50 [4] 5.02 µM | AC50 [5] 5.01 µM | AC50 [6] 3.98 µM | AC50 [7] 3.98 µM
inactive: efficacy [1] 101% | outcome [3]

O[C@@H](c1cc(C(F)(F)F)nc2c(C(F)(F)F)cccc12)[C@H]1CCCCN1
inactive: efficacy [1] -219% | outcome [3]
active: AC50 [2] 7.94 µM | AC50 [4] 5.63 µM | AC50 [5] 1.58 µM | AC50 [6] 1.58 µM | AC50 [7] 1.58 µM

CNCC[C@H](Oc1cccc2ccccc12)c1cccs1
inactive: efficacy [1] -133% | outcome [3] | outcome [4]
active: AC50 [2] 11.2 µM | AC50 [5] 6.31 µM | AC50 [6] 3.55 µM | AC50 [7] 3.55 µM

Cc1ccccc1C(OCCN(C)C)c1ccccc1 (stereo unspecified)
inactive: efficacy [1] 62.3% | outcome [3] | outcome [4]
active: AC50 [2] 10 µM | AC50 [5] 7.94 µM | AC50 [6] 8.91 µM | AC50 [7] 8.91 µM

Cc1ccc(-c2cc(C(F)(F)F)nn2-c2ccc(S(N)(=O)=O)cc2)cc1
inactive: efficacy [1] 26.9% | outcome [2] | outcome [3] | outcome [4] | outcome [6]
active: AC50 [5] 39.8 µM | AC50 [7] 39.8 µM

Cc1ccc(O)c([C@H](CCN(C(C)C)C(C)C)c2ccccc2)c1
inactive: efficacy [1] 106% | outcome [3] | outcome [4]
active: AC50 [2] 12.6 µM | AC50 [5] 14.1 µM | AC50 [6] 12.6 µM | AC50 [7] 12.6 µM

OC(CCN1CCCC1)(c1ccccc1)C1CCCCC1 (stereo unspecified)
inactive: efficacy [1] 120% | outcome [2] | outcome [3] | outcome [4]
active: AC50 [5] 25.1 µM | AC50 [6] 20 µM | AC50 [7] 20 µM

CNCCCC1c2ccccc2C=Cc2ccccc21
inactive: efficacy [1] 60.1% | outcome [3]
active: AC50 [2] 11.2 µM | AC50 [4] 8.92 µM | AC50 [5] 10 µM | AC50 [6] 8.91 µM | AC50 [7] 8.91 µM

OCCN(CCO)c1nc(N2CCCCC2)c2nc(N(CCO)CCO)nc(N3CCCCC3)c2n1
active: AC50 [3] 25.1 µM
inactive: efficacy [1] 489% | outcome [2] | outcome [4] | outcome [5] | outcome [6] | outcome [7]

CNCC[C@@H](Oc1ccccc1C)c1ccccc1
active: AC50 [5] 10 µM | AC50 [6] 10 µM | AC50 [7] 10 µM
inactive: efficacy [1] 103% | outcome [2] | outcome [3] | outcome [4]

COc1cc(NC(C)CCCN)c2ncccc2c1 (stereo unspecified)
inactive: efficacy [1] -153% | outcome [2] | outcome [3] | outcome [4]
active: AC50 [5] 5.01 µM | AC50 [6] 3.55 µM | AC50 [7] 3.55 µM

OCCN1CCN(CCCN2c3ccccc3Sc3ccc(Cl)cc32)CC1
inactive: efficacy [1] 88.4% | outcome [3]
active: AC50 [2] 6.31 µM | AC50 [4] 5.63 µM | AC50 [5] 2.82 µM | AC50 [6] 2.24 µM | AC50 [7] 2.24 µM

CCC(=O)C(CC(C)N(C)C)(c1ccccc1)c1ccccc1 (stereo unspecified)
active: AC50 [5] 10 µM | AC50 [6] 7.94 µM | AC50 [7] 7.94 µM
inactive: efficacy [1] 118% | outcome [2] | outcome [3] | outcome [4]

COc1ccc([C@@H]2Sc3ccccc3N(CCN(C)C)C(=O)[C@@H]2OC(C)=O)cc1
inactive: efficacy [1] 53.7% | outcome [2] | outcome [3] | outcome [4]
active: AC50 [5] 28.2 µM | AC50 [6] 25.1 µM | AC50 [7] 25.1 µM

CC(N)C12CC3CC(CC(C3)C1)C2 (stereo unspecified)
inactive: efficacy [1] 56.9% | outcome [2] | outcome [3] | outcome [4]
active: AC50 [5] 28.2 µM | AC50 [6] 28.2 µM | AC50 [7] 28.2 µM

COc1cc2nc(N3CCN(C(=O)c4ccco4)CC3)nc(N)c2cc1OC
active: AC50 [5] 15.8 µM | AC50 [6] 12.6 µM | AC50 [7] 12.6 µM
inactive: efficacy [1] 75.4% | outcome [2] | outcome [3] | outcome [4]

CC(CN1c2ccccc2Sc2ccccc21)N(C)C (stereo unspecified)
active: AC50 [5] 39.8 µM | AC50 [6] 31.6 µM | AC50 [7] 31.6 µM
inactive: efficacy [1] 81.3% | outcome [2] | outcome [3] | outcome [4]

O=C1Cc2cc(CCN3CCN(c4nsc5ccccc45)CC3)c(Cl)cc2N1
inactive: efficacy [1] 34% | outcome [2] | outcome [3] | outcome [4]
active: AC50 [5] 22.4 µM | AC50 [6] 17.8 µM | AC50 [7] 17.8 µM

COc1cc(C(C)=O)ccc1OCCCN1CCC(c2noc3cc(F)ccc23)CC1
active: AC50 [5] 31.6 µM | AC50 [6] 28.2 µM | AC50 [7] 28.2 µM
inactive: efficacy [1] 81.4% | outcome [2] | outcome [3] | outcome [4]

CC(C)NCC(O)COc1ccc(CCOCC2CC2)cc1 (stereo unspecified)
active: AC50 [5] 14.1 µM | AC50 [6] 11.2 µM | AC50 [7] 11.2 µM
inactive: efficacy [1] 65% | outcome [2] | outcome [3] | outcome [4]

CN1CCN(C2=Nc3ccccc3Oc3ccc(Cl)cc32)CC1
inactive: efficacy [1] 112% | outcome [2] | outcome [3] | outcome [4]
active: AC50 [5] 39.8 µM | AC50 [6] 31.6 µM | AC50 [7] 31.6 µM

CN(C)C(=O)C(CCN1CCC(O)(c2ccc(Cl)cc2)CC1)(c1ccccc1)c1ccccc1
active: AC50 [2] 11.2 µM | AC50 [5] 3.16 µM | AC50 [6] 2.51 µM | AC50 [7] 2.51 µM
inactive: efficacy [1] -226% | outcome [3] | outcome [4]

C=C1C[C@@H]2[C@H](CC[C@]3(C)C(=O)CC[C@@H]23)[C@@]2(C)C=CC(=O)C=C12
inactive: efficacy [1] 112% | outcome [2] | outcome [3] | outcome [4]
active: AC50 [5] 28.2 µM | AC50 [6] 25.1 µM | AC50 [7] 25.1 µM

CCN(CC)CCCC(C)Nc1ccnc2cc(Cl)ccc12 (stereo unspecified)
active: AC50 [2] 3.98 µM | AC50 [4] 2.82 µM | AC50 [5] 1.26 µM | AC50 [6] 1.12 µM | AC50 [7] 1.12 µM
inactive: efficacy [1] 34.3% | outcome [3]

CN1CCC[C@@H]1CCO[C@](C)(c1ccccc1)c1ccc(Cl)cc1
active: AC50 [2] 3.55 µM | AC50 [4] 3.17 µM | AC50 [5] 1.78 µM | AC50 [6] 1.41 µM | AC50 [7] 1.41 µM
inactive: efficacy [1] -151% | outcome [3]

CN1CCN(CCCN2c3ccccc3Sc3ccc(C(F)(F)F)cc32)CC1
active: AC50 [2] 7.08 µM | AC50 [5] 3.55 µM | AC50 [6] 2.82 µM
inactive: efficacy [1] -186% | outcome [3] | outcome [4] | outcome [7] inactive [Channel type: confirmation]

CN(C)CC/C=C1\c2ccccc2COc2ccccc21
inactive: efficacy [1] 117% | outcome [2] | outcome [3] | outcome [4]
active: AC50 [5] 20 µM | AC50 [6] 14.1 µM | AC50 [7] 14.1 µM

Clc1ccc2c(c1)C(N1CCNCC1)=Nc1ccccc1O2
active: AC50 [2] 14.1 µM | AC50 [4] 12.6 µM | AC50 [5] 14.1 µM | AC50 [6] 10 µM | AC50 [7] 10 µM
inactive: efficacy [1] 94.9% | outcome [3]

OCCN1CCN(CCCN2c3ccccc3Sc3ccc(C(F)(F)F)cc32)CC1
active: AC50 [5] 3.55 µM | AC50 [6] 3.16 µM | AC50 [7] 3.16 µM
inactive: efficacy [1] -98.3% | outcome [2] | outcome [3] | outcome [4]

CC/C(=C(\c1ccccc1)c1ccc(OCCN(C)C)cc1)c1ccccc1
active: AC50 [2] 1.12 µM | AC50 [4] 1.26 µM | AC50 [5] 1.41 µM | AC50 [6] 1.12 µM | AC50 [7] 1.12 µM
inactive: efficacy [1] -205% | outcome [3] | outcome [7] inactive [Channel type: confirmation]

CC[C@]1(O)C[C@H]2CN(CCc3c([nH]c4ccccc34)[C@@](C(=O)OC)(c3cc4c(cc3OC)N(C=O)[C@H]3[C@@](O)(C(=O)OC)[C@H](OC(C)=O)[C@]5(CC)C=CCN6CC[C@]43[C@@H]65)C2)C1
active: AC50 [5] 0.282 µM
inactive: efficacy [1] 37.5% | outcome [2] | outcome [3] | outcome [4] | outcome [6] | outcome [7] inactive [Channel type: confirmation] | outcome [8]

CCN(CC)CCNC(=O)c1c(C)[nH]c(/C=C2\C(=O)Nc3ccc(F)cc32)c1C
inactive: efficacy [1] -131% | outcome [3] | outcome [7] inactive [Channel type: confirmation]
active: AC50 [2] 3.55 µM | AC50 [4] 3.17 µM | AC50 [5] 1 µM | AC50 [6] 0.708 µM

O[C@@H](CNC[C@H](O)[C@H]1CCc2cc(F)ccc2O1)[C@@H]1CCc2cc(F)ccc2O1
inactive: efficacy [1] -189% | outcome [3] | outcome [4]
active: AC50 [2] 11.2 µM | AC50 [5] 7.94 µM | AC50 [6] 3.55 µM | AC50 [7] 3.55 µM

Cc1c(O)cccc1C(=O)N[C@@H](CSc1ccccc1)[C@H](O)CN1C[C@H]2CCCC[C@H]2C[C@H]1C(=O)NC(C)(C)C
inactive: efficacy [1] 83.4% | outcome [2] | outcome [3] | outcome [4] | outcome [6] | outcome [9]
active: AC50 [5] 39.8 µM | AC50 [7] 39.8 µM

CCN(CC)CCN1C(=O)CN=C(c2ccccc2F)c2cc(Cl)ccc21
inactive: efficacy [1] 47.1% | outcome [2] | outcome [3] | outcome [4] | outcome [6] | outcome [9]
active: AC50 [5] 35.5 µM | AC50 [7] 39.8 µM

COc1cc2ncnc(Nc3ccc(F)c(Cl)c3)c2cc1OCCCN1CCOCC1
active: AC50 [2] 15.8 µM | AC50 [5] 2.82 µM | AC50 [6] 2.51 µM | AC50 [7] 2.51 µM
inactive: efficacy [1] 41.5% | outcome [3] | outcome [4] | outcome [9]

CC12CC3CC(C)(C1)CC(N)(C3)C2
active: AC50 [5] 14.1 µM | AC50 [6] 14.1 µM | AC50 [7] 14.1 µM
inactive: efficacy [1] 58.3% | outcome [2] | outcome [3] | outcome [4] | outcome [9]
